About 2,000 (36%) of roughly 5,500 compounds were called active. About 18% were inconclusive and are not listed. Rule as the data show it: active = normalized growth mostly below about 0.91 (no sharp cut-off); inconclusive = no clear call, values can overlap the other calls; inactive = mostly above about 0.92. Some of the results follow.
Test: chemical genetic growth profiling, strain panel (AID 1159580);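 also: tested at 20 µM; growth read once vehicle control cultures reached saturation at 30 °C; 1 = growth at the plate median or of vehicle wells; lower values mean less growth of the strain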
Settings: S. cerevisiae deletion strains, growth OD

Measured: normalized growth

COC(=O)c1c(C)cc(O)cc1O
inactive: locus YAL021C, strain ccr4, stronger effect = lower value 1.02 | locus YAL026C, strain drs2, stronger effect = lower value 1 | locus YAL030W, strain snc1, stronger effect = lower value 1 | locus YBL061C, strain skt5, stronger effect = lower value 1.02 | locus YBR009C, strain hhf1, stronger effect = lower value 1 | locus YBR023C, strain chs3, stronger effect = lower value 1.01 | locus YBR171W, strain sec66, stronger effect = lower value 1 | locus YBR231C, strain swc5, stronger effect = lower value 1.01 | locus YBR279W, strain paf1, stronger effect = lower value 1.02 | locus YCL011C, strain gbp2, stronger effect = lower value 1.01 | locus YCL016C, strain dcc1, stronger effect = lower value 1.01 | locus YCL061C, strain MRC1, stronger effect = lower value 1.01 | locus YCL069W, strain vba3, stronger effect = lower value 0.999 | locus YCR088W, strain abp1, stronger effect = lower value 0.994 | locus YDL005C, strain med2, stronger effect = lower value 1.01 | locus YDL040C, strain nat1, stronger effect = lower value 1 | locus YDR001C, strain nth1, stronger effect = lower value 0.998 | locus YDR069C, strain doa4, stronger effect = lower value 1.01 | locus YDR137W, strain rgp1, stronger effect = lower value 1 | locus YDR159W, strain sac3, stronger effect = lower value 1.02 | locus YDR195W, strain ref2 1.05 | locus YDR297W, strain sur2, stronger effect = lower value 1.01 | locus YDR334W, strain swr1, stronger effect = lower value 1.01 | locus YDR335W, strain msn5, stronger effect = lower value 1.01 | locus YDR392W, strain spt3, stronger effect = lower value 0.978 | locus YEL003W, strain gim4, stronger effect = lower value 1.01 | locus YEL037C, strain rad23, stronger effect = lower value 1.01 | locus YEL061C, strain CIN8 (second series), stronger effect = lower value 1.01 | locus YER015W, strain faa2, stronger effect = lower value 1 | locus YER016W, strain bim1, stronger effect = lower value 1.01 | locus YER111C, strain swi4, stronger effect = lower value 1.03 | locus YER155C, strain BEM2 (second series), stronger effect = lower value 0.995 | locus YFR010W, strain ubp6, stronger effect = lower value 1.02 | locus YGL167C, strain pmr1, stronger effect = lower value 1.01 | locus YGL173C, strain kem1, stronger effect = lower value 1.02 | locus YGL227W, strain vid30, stronger effect = lower value 1 | locus YGL240W, strain doc1, stronger effect = lower value 1 | locus YGL253W, strain hxk2, stronger effect = lower value 1.01 | locus YHR013C, strain ard1, stronger effect = lower value 1.03 | locus YHR027C, strain rpn1, stronger effect = lower value 1.02 | locus YHR030C, strain SLT2, stronger effect = lower value 0.994 | locus YHR079C, strain IRE1, stronger effect = lower value 0.996 | locus YHR142W, strain chs7, stronger effect = lower value 1 | locus YJL092W, strain hpr5, stronger effect = lower value 0.998 | locus YJL095W, strain BCK1 (second series), stronger effect = lower value 1 | locus YJL095W, strain BCK1, stronger effect = lower value 0.984 | locus YJL115W, strain asf1, stronger effect = lower value 1.01 | locus YJL129C, strain trk1, stronger effect = lower value 1 | locus YJL154C, strain vps35, stronger effect = lower value 1.01 | locus YJL164C, strain tpk1, stronger effect = lower value 1.01 | locus YJL166W, strain qcr8, stronger effect = lower value 0.998 | locus YJL187C, strain SWE1, stronger effect = lower value 1.01 | locus YJR066W, strain TOR1, stronger effect = lower value 0.948 | locus YKL160W, strain elf1, stronger effect = lower value 1 | locus YKR026C, strain gcn3, stronger effect = lower value 1 | locus YKR091W, strain srl3, stronger effect = lower value 1.01 | locus YLL001W, strain dnm1, stronger effect = lower value 1.02 | locus YLL026W, stronger effect = lower value 0.996 | locus YLL041C, strain sdh2, stronger effect = lower value 1.01 | locus YLR027C, strain aat2, stronger effect = lower value 1.01 | locus YLR113W, strain HOG1, stronger effect = lower value 1.03 | locus YLR221C, strain rsa3, stronger effect = lower value 0.999 | locus YLR258W, strain gsy2, stronger effect = lower value 1.01 | locus YLR262C, strain YPT6 (second series), stronger effect = lower value 0.985 | locus YLR320W, strain mms22, stronger effect = lower value 1.01 | locus YLR342W, strain FKS1, stronger effect = lower value 1.01 | locus YLR357W, strain rsc2, stronger effect = lower value 1.03 | locus YLR370C, strain arc18, stronger effect = lower value 0.992 | locus YLR384C, strain iki3, stronger effect = lower value 1.01 | locus YML120C, strain ndi1, stronger effect = lower value 0.993 | locus YMR058W, strain fet3, stronger effect = lower value 1.01 | locus YMR125W, strain sto1, stronger effect = lower value 1.02 | locus YMR129W, stronger effect = lower value 1.01 | locus YMR205C, strain PFK2, stronger effect = lower value 1.01 | locus YMR231W, strain pep5, stronger effect = lower value 1.01 | locus YNL071W, strain lat1, stronger effect = lower value 0.987 | locus YNL183C, strain NPR1, stronger effect = lower value 0.917 | locus YNL209W, strain ssb2, stronger effect = lower value 1.01 | locus YNL248C, strain rpa49, stronger effect = lower value 1.01 | locus YNL322C, strain KRE1 (second series), stronger effect = lower value 1 | locus YNR049C, strain mso1, stronger effect = lower value 1 | locus YOR001W, strain rrp6, stronger effect = lower value 1 | locus YOR070C, strain gyp1, stronger effect = lower value 1 | locus YOR080W, strain dia2, stronger effect = lower value 1.01 | locus YOR083W, strain WHI5, stronger effect = lower value 1.01 | locus YOR106W, strain vam3, stronger effect = lower value 0.999 | locus YOR231W, strain MKK1, stronger effect = lower value 0.987 | locus YOR265W, strain rbl2, stronger effect = lower value 0.999 | locus YOR270C, strain vph1, stronger effect = lower value 0.961 | locus YOR290C, strain snf2, stronger effect = lower value 1.01 | locus YPL051W, strain arl3, stronger effect = lower value 1 | locus YPL078C, strain atp4, stronger effect = lower value 0.999 | locus YPL106C, strain sse1, stronger effect = lower value 0.982 | locus YPL240C, strain hsp82, stronger effect = lower value 0.996 | locus YPL256C, strain CLN2, stronger effect = lower value 1.01

From PubChem BioAssay AID1159580 (chemical genetic matrix, 2015)
